# PubChem BioAssay (Tox21)
# Where “and” joins values, the source holds several entries; their conditions need not be identical. Identical values can stand only once. Inconclusive results are not listed. A call without a number means that no potency is given here. Where a structure was tested more than once in an assay, its records may differ in their call. Calls of active or inactive are those of the source. Unless noted, calls come from the whole dose curve.
# Experiments:
# [1] = target: Estrogen receptor beta (Homo sapiens) (UniProt Q92731); experiment: qHTS assay to identify small molecule agonists of the estrogen receptor beta (ER-beta) signaling pathway (AID 1259377; active = well fitted activation curve with a large enough effect in the signal ratio in the repeat runs, not every such curve was filed as active; the % refers to the signal ratio)
# Procedure, shortened: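 Ratiometric beta-lactamase FRET read-out came after 2 h substrate loading at room temperature. It followed 16 h compound treatment at 37C of GripTite HEK293T cells carrying a UAS-bla reporter, plated in 2% charcoal-stripped FBS medium.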
# [2] = target: Estrogen receptor beta (Homo sapiens) (UniProt Q92731); experiment: qHTS assay to identify small molecule antagonists of the estrogen receptor beta (ER-beta) signaling pathway (AID 1259378; active = well fitted inhibition curve with a large enough effect in the signal ratio in the repeat runs, not every such curve was filed as active; the % refers to the signal ratio)
# Procedure, shortened: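 Antagonist mode: compounds added to beta-lactamase reporter HEK293T ER-beta-UAS cells stimulated with E2 (1nM final), 16 hr at 37C. LiveBLAzer B/G FRET substrate, 2 hours room temperature, fluorescence read-out.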
# [3] = qHTS assay to identify small molecule agonists of the androgen receptor (AR) signaling pathway in the presence of an antagonist - cell viability counter screen (AID 1259379; active = well fitted curve in the direction sought with a large enough effect in the repeat runs; an effect the other way counts as inactive or inconclusive; note: nearly all actives have a fitted effect of over 25% in size; note: potency is the fitted concentration of half-maximal effect)
# Procedure, shortened: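 Counter screen for cell viability run in parallel with the AR agonist-mode luciferase assay. MDA-kb2 cells were co-treated with nilutamide (3.0uM final) and compounds, then incubated 16 hr at 37C, and CellTiter-Fluor fluorescence was measured.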
# [4] = qHTS assay to identify small molecule agonists of the estrogen receptor beta (ER-beta) signaling pathway - cell viability counter screen (AID 1259380; active = well fitted curve in the direction sought with a large enough effect in the repeat runs; an effect the other way counts as inactive or inconclusive; note: nearly all actives have a fitted effect of over 30% in size; note: potency is the fitted concentration of half-maximal effect)
# Procedure, shortened: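 In this qHTS counter screen, HEK293T cells carrying an ER-beta/UAS beta-lactamase reporter, grown in 2% charcoal-stripped FBS, received compound for 16 hr; ATP-based CellTiter-Glo luminescence was then read after 30 min at room temperature.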
# [5] = qHTS assay to identify small molecule antagonists of the estrogen receptor beta (ER-beta) signaling pathway - cell viability counter screen (AID 1259382; active = well fitted curve in the direction sought with a large enough effect in the repeat runs; an effect the other way counts as inactive or inconclusive; note: nearly all actives have a fitted effect of over 55% in size; note: potency is the fitted concentration of half-maximal effect)
# Procedure, shortened: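 HEK293T ER-beta-UAS-bla, 2% charcoal-stripped FBS; compounds + 1nM E2 16 hr 37C; CellTiter-Glo luminescence, 30 min RT.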
# [6] = qHTS assay to identify small molecule agonists or antagonists of the thyroid stimulating hormone receptor (TSHR) signaling pathway - wild type cell line counter screen (AID 1259384)
# Procedure, shortened: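 Counter screen in untransfected Hek293: compounds (15-point titration, triplicate) plus phosphodiesterase inhibitor Ro20-1724 added after 18 h plating; 30 min RT. Intracellular cAMP via competitive d2/cryptate immunoassay, 1 h incubation.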
# [7] = target: Thyrotropin receptor (Homo sapiens) (UniProt P16473); experiment: qHTS assay to identify small molecule antagonists of the thyroid stimulating hormone receptor (TSHR) signaling pathway (AID 1259385); note: nearly all actives have a fitted effect of over 20% in size
# Procedure, shortened: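 Antagonist mode: compound-treated TSHR-expressing HEK293 cells were stimulated with 1.5 ng/mL TSH (final) in presence of Ro20-1724 for 30 min at RT. HTRF cAMP detection after 1 h; each compound tested at 15 concentrations, triplicate.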
# [8] = qHTS assay to identify small molecule antagonists of the sonic hedgehog signaling (Shh) pathway (AID 1259369); note: nearly all actives have a fitted effect of over 45% in size; note: potency is the fitted concentration of half-maximal effect
# Procedure, shortened: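 Gli1 transcriptional reporter (firefly Luc) in NIH/3T3 background, conditioned-medium activated. 24hr exposure, luminescence endpoint.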
# [9] = target: Estrogen receptor (Homo sapiens) (UniProt P03372); experiment: qHTS assay to identify small molecule agonists of the estrogen receptor alpha (ER-alpha) signaling pathway in the presence of an antagonist (AID 1259383); note: nearly all actives have a fitted effect of over 15% in size; note: potency is the fitted concentration of half-maximal effect; for activation: top concentration of the series differs between compounds
# Procedure, shortened: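 ER-alpha agonism measured under antagonist challenge: 10.0nM ICI-182,780 (final) plus compound, 15 concentrations, 22hr, VM7Luc4E2 ERE-luciferase cells. Read by luminescence.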
# [10] = target: Androgen receptor (Homo sapiens) (UniProt P10275); experiment: qHTS assay to identify small molecule agonists of the androgen receptor (AR) signaling pathway in the presence of an antagonist (AID 1259381); note: nearly all actives have a fitted effect of over 15% in size
# Procedure, shortened: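 AR antagonist background: nilutamide 3.0uM final. Cell line: MDA-kb2, MMTV-driven luciferase, responsive to both AR and GR. Exposure 16hr, 37C, no CO2; ONE-Glo luminescence.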
# Chain of Estrogen receptor (Homo sapiens) (P03372 whole entry, looked up): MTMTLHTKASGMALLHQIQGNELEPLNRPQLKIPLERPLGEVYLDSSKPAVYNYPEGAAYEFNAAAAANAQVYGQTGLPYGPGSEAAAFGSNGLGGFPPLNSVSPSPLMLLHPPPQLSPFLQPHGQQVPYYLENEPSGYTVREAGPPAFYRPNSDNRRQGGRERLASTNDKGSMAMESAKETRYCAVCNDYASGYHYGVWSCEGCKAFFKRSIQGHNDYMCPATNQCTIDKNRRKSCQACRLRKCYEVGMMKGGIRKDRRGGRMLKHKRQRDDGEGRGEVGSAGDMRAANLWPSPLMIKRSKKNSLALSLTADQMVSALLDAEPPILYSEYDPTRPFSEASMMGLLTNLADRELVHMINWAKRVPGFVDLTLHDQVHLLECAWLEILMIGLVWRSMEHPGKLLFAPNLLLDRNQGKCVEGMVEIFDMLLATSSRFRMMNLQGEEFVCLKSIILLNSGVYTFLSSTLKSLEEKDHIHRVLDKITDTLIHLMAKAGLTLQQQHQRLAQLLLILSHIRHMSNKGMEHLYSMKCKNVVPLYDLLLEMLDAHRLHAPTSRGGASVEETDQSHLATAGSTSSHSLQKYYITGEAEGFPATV
# Chain of Estrogen receptor beta (Homo sapiens) (Q92731 whole entry, looked up): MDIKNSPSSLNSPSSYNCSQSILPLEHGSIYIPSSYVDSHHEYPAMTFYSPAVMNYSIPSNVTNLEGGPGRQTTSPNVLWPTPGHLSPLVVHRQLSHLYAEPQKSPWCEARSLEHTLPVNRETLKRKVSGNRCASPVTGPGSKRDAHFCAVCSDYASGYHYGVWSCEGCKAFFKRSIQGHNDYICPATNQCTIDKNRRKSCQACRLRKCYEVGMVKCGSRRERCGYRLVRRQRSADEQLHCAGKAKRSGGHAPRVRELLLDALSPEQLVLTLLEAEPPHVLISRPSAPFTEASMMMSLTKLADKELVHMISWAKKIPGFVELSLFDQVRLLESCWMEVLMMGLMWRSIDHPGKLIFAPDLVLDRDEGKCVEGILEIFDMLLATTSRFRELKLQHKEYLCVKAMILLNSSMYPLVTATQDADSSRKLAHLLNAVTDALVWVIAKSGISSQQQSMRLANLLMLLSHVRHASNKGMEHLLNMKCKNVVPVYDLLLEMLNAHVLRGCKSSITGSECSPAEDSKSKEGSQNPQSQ
# Chain of Thyrotropin receptor (Homo sapiens) (P16473 whole entry, looked up): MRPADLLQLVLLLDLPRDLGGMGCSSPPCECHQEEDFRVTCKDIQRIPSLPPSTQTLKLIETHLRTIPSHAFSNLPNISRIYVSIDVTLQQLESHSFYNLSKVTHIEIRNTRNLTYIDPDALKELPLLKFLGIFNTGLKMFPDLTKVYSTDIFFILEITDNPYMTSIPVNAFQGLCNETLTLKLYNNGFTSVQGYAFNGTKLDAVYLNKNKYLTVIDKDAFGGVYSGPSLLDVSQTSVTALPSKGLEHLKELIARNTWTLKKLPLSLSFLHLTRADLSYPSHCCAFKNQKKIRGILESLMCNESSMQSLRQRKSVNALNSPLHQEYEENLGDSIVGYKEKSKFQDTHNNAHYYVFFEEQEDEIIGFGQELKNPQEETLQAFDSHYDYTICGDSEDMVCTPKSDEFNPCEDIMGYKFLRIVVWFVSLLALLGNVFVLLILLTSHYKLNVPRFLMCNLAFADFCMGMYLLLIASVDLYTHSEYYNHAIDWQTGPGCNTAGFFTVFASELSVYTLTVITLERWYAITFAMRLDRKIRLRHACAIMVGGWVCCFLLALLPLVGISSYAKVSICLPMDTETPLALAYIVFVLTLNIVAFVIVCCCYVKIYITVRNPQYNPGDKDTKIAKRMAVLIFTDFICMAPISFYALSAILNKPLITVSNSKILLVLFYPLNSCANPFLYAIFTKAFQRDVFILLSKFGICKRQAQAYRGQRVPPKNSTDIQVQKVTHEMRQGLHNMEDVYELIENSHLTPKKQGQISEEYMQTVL
# Chain of Androgen receptor (Homo sapiens) (P10275 whole entry, looked up): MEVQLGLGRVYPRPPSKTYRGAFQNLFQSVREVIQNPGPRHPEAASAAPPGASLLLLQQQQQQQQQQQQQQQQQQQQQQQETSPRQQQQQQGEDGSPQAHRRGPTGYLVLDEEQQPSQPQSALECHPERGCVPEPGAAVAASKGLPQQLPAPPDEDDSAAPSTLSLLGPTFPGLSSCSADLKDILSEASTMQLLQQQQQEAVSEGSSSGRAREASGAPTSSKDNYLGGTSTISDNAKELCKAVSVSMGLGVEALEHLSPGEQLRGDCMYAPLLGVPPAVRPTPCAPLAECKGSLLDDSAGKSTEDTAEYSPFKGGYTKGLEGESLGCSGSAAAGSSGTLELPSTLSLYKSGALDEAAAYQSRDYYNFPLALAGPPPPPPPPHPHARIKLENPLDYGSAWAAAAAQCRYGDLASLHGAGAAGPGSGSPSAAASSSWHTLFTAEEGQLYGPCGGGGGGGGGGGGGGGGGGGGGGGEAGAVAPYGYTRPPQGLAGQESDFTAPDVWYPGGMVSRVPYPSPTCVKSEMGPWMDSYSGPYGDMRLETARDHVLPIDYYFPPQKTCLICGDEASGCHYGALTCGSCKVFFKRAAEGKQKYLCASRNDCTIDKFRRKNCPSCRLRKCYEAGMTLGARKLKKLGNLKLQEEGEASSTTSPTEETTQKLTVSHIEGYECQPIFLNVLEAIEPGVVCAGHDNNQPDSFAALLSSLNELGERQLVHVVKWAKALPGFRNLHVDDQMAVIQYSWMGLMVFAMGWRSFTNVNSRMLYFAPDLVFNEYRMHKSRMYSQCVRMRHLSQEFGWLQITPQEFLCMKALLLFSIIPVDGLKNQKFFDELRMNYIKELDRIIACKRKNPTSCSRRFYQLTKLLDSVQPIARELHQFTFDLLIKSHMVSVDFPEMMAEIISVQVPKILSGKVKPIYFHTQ
SMILES,outcome [1],Potency [2],Potency [3],Potency [4],Potency [5],Potency [6],Potency [7],Potency [8],Potency [9],Potency [10]
Cc1cc(C(C)(C)C)c(O)c(C(C)(C)C)c1,inactive,inactive,inactive,inactive,inactive,inactive,inactive,–,–,–
CCC(=O)/C=C/C1C(C)=CCCC1(C)C (stereo not given),inactive,inactive,inactive,inactive,inactive,inactive,inactive,–,–,–
COC(=O)[C@H]1[C@H]2C[C@@H]3c4[nH]c5cc(OC)ccc5c4CCN3C[C@H]2C[C@@H](OC(=O)c2cc(OC)c(OC)c(OC)c2)[C@@H]1OC,–,–,–,8.62 µM (active) and 9.96 µM (active) and 11.9 µM (active),–,inactive,inactive,12.2 µM (active) and 15.8 µM (active) and 23.7 µM (active),–,–
Nc1cc(S(=O)(=O)O)cc2cc(S(=O)(=O)O)cc(O)c12,–,–,–,inactive and 4.33 µM (active),inactive,–,–,inactive,–,–
C[N+]1([O-])CCOCC1,inactive,inactive,inactive,inactive,inactive,inactive,inactive,–,–,–
c1cc(C(c2ccc(OCC3CO3)cc2)C(c2ccc(OCC3CO3)cc2)c2ccc(OCC3CO3)cc2)ccc1OCC1CO1 (stereo not given),–,–,inactive,–,inactive,inactive,inactive,inactive,inactive,–
Nc1ccc2cc3ccccc3cc2c1,–,–,inactive,–,inactive,inactive,inactive,inactive,1.75 µM (active) and 13.7 µM (active),–
CC(C)CCOCc1ccccc1,inactive,inactive,–,inactive,inactive,inactive,inactive,–,inactive,inactive
COc1ccc(COC(C)=O)cc1,–,–,inactive,inactive,inactive,inactive,inactive,inactive,–,–
CC(C)(c1ccccc1)c1ccc(Nc2ccc(C(C)(C)c3ccccc3)cc2)cc1,–,–,–,inactive,inactive,inactive,inactive,inactive,inactive,–
O=C(O)c1cn(-c2ccc(F)cc2)c2cc(N3CCNCC3)c(F)cc2c1=O,–,–,–,inactive,inactive,inactive,inactive,inactive,–,–
COc1nc(C)nc(Cl)c1NC1=NCCN1,inactive,inactive,–,inactive,inactive,inactive,inactive,–,inactive,–
CC(C)C(=O)c1c(C(C)C)nn2ccccc12,–,–,–,inactive,inactive,–,–,–,–,–
CC[C@H]1CN2CCc3cc(OC)c(OC)cc3[C@@H]2C[C@@H]1C[C@H]1NCCc2cc(OC)c(OC)cc21,–,–,194 nM (active),inactive,inactive,–,–,–,–,–
CCCCC/C=C/CC1CC(=O)OC1=O (stereo not given),–,–,–,inactive,inactive,inactive,inactive,–,inactive,–
CCN1CCCC1CNC(=O)c1cc(S(=O)(=O)CC)c(N)cc1OC (stereo not given),–,–,inactive,inactive,inactive,inactive,inactive,–,inactive,–
Cc1cc(Cc2cc(C)cc(C(C)(C)C)c2O)c(O)c(C(C)(C)C)c1,–,–,–,13.8 µM (active) and 21.7 µM (active),17.3 µM (active) and 21.7 µM (active),inactive,inactive,–,inactive,–
O,–,–,inactive,inactive,inactive,inactive,inactive,–,–,–
CC(C)(C)NCC(O)COc1ccccc1OCC1CCCO1 (stereo not given),inactive,inactive,–,inactive,inactive,inactive,inactive,–,inactive,–
